Assay outcomes: PubChem BioAssay, University of Kansas High Throughput Screening Laboratory
The full list was thinned out, with hits kept by preference.
mHTT CaM bind: disrupts binding of mutant huntingtin to calmodulin. P42858. AlphaScreen His-mHTT/GST-CaM binding, luminescence. inhibition, % at 15 µM. hit rate 3.6% among 190,000;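 note: 0% = both proteins with DMSO and 100% = one protein alone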
Target sequence (P42858 whole entry, looked up, stated change not applied): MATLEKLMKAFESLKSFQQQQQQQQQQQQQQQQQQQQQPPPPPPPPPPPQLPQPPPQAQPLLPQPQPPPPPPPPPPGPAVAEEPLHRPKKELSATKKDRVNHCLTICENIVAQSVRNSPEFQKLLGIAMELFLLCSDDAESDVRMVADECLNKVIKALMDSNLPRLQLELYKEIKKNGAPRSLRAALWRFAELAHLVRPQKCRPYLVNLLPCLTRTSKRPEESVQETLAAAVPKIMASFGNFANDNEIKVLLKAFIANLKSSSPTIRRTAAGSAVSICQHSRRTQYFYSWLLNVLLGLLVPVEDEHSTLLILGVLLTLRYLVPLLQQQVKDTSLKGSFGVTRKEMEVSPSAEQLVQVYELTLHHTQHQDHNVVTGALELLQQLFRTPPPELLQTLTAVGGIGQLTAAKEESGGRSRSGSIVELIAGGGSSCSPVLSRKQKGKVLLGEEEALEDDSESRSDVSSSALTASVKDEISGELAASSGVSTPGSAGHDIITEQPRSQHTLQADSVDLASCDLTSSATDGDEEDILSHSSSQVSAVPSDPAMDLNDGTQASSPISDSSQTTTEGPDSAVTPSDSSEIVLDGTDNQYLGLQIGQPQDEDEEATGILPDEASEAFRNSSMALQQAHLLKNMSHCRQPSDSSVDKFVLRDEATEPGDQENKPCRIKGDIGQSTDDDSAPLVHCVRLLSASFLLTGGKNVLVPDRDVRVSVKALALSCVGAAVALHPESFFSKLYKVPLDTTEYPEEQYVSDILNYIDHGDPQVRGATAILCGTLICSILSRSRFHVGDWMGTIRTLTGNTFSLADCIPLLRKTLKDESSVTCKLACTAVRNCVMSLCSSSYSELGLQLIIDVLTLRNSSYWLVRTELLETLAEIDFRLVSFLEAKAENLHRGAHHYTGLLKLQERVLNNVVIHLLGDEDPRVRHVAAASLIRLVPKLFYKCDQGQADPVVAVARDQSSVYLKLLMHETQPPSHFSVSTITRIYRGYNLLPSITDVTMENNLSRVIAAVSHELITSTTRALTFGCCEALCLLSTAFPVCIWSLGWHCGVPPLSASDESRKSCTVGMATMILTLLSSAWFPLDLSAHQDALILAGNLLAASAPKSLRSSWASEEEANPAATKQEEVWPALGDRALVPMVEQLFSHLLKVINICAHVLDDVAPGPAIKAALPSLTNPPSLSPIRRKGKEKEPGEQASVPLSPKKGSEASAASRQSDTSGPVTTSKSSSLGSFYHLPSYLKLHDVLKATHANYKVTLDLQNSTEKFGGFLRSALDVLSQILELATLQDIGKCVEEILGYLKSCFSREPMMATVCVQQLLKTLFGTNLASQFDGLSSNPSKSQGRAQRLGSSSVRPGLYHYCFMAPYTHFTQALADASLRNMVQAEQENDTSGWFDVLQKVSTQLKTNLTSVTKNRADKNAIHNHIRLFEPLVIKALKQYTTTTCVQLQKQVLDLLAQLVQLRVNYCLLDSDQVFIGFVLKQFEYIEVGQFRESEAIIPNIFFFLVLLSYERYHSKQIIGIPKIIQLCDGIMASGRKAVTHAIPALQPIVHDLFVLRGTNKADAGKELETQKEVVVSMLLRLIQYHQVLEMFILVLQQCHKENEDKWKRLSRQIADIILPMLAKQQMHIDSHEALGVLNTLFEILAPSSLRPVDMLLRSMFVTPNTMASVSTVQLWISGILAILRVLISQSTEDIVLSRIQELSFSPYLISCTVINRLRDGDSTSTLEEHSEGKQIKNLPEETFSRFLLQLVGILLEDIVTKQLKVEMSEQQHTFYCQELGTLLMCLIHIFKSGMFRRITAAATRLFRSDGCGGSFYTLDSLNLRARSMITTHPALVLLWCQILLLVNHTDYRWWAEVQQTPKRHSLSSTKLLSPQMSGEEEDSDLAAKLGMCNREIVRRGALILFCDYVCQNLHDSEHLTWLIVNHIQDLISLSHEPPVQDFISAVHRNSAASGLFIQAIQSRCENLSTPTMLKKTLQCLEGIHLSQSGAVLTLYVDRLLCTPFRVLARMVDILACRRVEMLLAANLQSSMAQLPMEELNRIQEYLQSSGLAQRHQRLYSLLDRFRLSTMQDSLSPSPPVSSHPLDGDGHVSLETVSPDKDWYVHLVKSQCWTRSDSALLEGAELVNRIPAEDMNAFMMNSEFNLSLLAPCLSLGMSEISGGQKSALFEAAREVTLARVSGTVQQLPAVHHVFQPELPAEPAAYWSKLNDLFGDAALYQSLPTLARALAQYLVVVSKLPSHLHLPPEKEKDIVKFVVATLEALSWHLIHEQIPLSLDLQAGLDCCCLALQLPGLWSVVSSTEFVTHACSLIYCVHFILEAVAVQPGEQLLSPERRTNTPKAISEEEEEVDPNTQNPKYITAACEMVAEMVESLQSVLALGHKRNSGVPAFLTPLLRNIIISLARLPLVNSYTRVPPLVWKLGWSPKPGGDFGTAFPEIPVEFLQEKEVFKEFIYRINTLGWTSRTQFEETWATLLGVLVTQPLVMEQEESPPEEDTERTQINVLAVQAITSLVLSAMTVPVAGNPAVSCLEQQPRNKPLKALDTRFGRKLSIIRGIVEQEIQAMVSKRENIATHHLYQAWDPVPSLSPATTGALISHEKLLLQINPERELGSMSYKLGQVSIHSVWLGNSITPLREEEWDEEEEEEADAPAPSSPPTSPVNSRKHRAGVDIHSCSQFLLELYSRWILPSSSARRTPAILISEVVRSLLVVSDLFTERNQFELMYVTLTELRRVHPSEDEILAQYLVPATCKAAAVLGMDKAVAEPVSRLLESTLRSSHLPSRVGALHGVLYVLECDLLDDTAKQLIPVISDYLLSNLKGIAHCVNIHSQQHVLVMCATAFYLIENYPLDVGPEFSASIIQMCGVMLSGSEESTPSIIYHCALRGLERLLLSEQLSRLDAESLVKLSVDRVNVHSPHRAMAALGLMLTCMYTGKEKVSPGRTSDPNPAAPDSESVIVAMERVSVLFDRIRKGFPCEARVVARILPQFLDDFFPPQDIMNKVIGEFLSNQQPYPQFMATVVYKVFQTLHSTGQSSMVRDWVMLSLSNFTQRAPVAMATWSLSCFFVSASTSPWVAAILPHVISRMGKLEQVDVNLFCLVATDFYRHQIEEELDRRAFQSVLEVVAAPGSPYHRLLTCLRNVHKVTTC
Pf apPOL inh: Pf-apPOL DNA polymerase inhibition; inhibition, % at 10 µM; hit rate 0.25% among 210,000; AID 1794808; Recombinant Pf-apPOL, molecular beacon fluorescence, 1.5 h
An asterisk follows results filed as active; . = no result shown; ! = not confirmed by another sample. Cut-off read from the data, not from the text of the source: active = inhibition above about 50%; inactive = the rest.

SMILES | mHTT CaM bind | Pf apPOL inh
Cn1nc(C(=O)NCc2ccccc2)c2c1CCN(C(=O)c1ccccc1)C2 | 36 | 1
Cc1ccc(NC(=O)CNS(=O)(=O)c2ccc(Br)s2)cc1 | -2 | -12
Cc1ccc(Cl)cc1N1CCN(CCNC(=O)c2csc3c2CCCC3)CC1 | 30 | 0
O=C(NCc1cc(F)ccc1F)c1cc2c(s1)CN(C1CCCC1)C2 | -3 | -3
O=C(c1ccc(Cl)c(Cl)c1)N1CCC(=O)N([C@H](COCc2cccc(C(F)(F)F)c2)Cc2ccccc2)CC1 | 100* | -4
O=C(Cc1cccs1)N1CCCC1c1nc(-c2ccc(F)cc2F)no1 (stereo not drawn) | -6 | -1
CCN(C)c1ccc(/C=C2/C(=O)N(c3cccc(Br)c3)N=C2C)cc1 | 90* | -1
COc1ccc(Nc2cc(-n3cccn3)ncn2)cc1 | -3 | -1
COc1ccc(NC(=O)CN2C(=O)C(c3ccc(C(C)(C)C)cc3)=NC2(C)C)cc1 | -7 | -7
CCOC1=NN(c2ccc([N+](=O)[O-])cc2)C(=O)/C1=C/c1ccc(OC)c(OC)c1 | 10 | 1
COc1cc(S(=O)(=O)N2CCN(c3ccc(C)c(C)c3)CC2)c(OC)cc1Br | 59* | 1
O=C(NCc1ccccn1)C1CCN(c2cnn(Cc3ccccc3)c(=O)c2)CC1 | 2 | -1
COCCN=C1Nc2ccccc2NC12CCCN(C(=O)Cc1cccc(C)c1)C2 (stereo not drawn) | 52* | -4
CC(=O)N1N=C(c2ccc(Br)cc2)CC1c1ccc(Br)cc1 (stereo not drawn) | 4 | -10
Cc1ccc(C2Oc3ccccc3C3=C2C(c2ccc(F)cc2)n2ncnc2N3)cc1 (stereo not drawn) | 3 | 2
CC1(C)Cc2c(sc3c2c(=O)n(-c2ccccc2)c2nnnn32)CO1 | 11 | 1
CCCCCCC(=O)N1C/C=C\C(c2ccc(OC)cc2)N(Cc2ccc(F)cc2)C(=O)C1 (stereo not drawn) | 62* | -4
Nc1cc(C2CCN(C(=O)c3ccc(F)cc3)CC2)no1 | -11 | 0
COc1ccc(Cl)cc1NC(=O)c1cnn2c(C(F)(F)F)cc(-c3ccco3)nc12 | 1 | 5
CCc1onc(C)c1C1CCCN1C(=O)Cc1c(F)cccc1Cl (stereo not drawn) | 0 | 0
CCCCC(=O)NC(c1ccccc1OC)c1cc([N+](=O)[O-])c2cccnc2c1O (stereo not drawn) | 100*! | -71
COc1cccc(NC(=O)Cn2c(-c3ccccc3F)nc3ccccc3c2=O)c1 | 4 | -1
CN1CCc2cc(C(CNS(=O)(=O)c3ccc(Cl)s3)N3CCOCC3)ccc21 (stereo not drawn) | 99* | -12
COc1ccc(-c2nnc(C)c(NC3CCCC3)n2)cc1 | 52* | -12
CCOc1ccc(S(=O)(=O)N2CCC(N3CCCCC3)CC2)c2cccnc12 | 7 | -9
SMILES | mHTT CaM bind | Pf apPOL inh
CCN1CCN(c2ncc3c(n2)CCN(Cc2ccccc2)C3)CC1 | 55* | -5
CCCN1CCn2cc(S(=O)(=O)Nc3cccc(C)c3)cc2C1=O | -4 | -1
Cc1ccc2ncn(C3CCN(C(=O)COc4ccccc4)CC3)c2c1 | -6 | -5
COc1cccc(-c2cc(C3CCN(S(=O)(=O)c4cc(F)cc(F)c4)CC3)[nH]n2)c1 | 3 | 0
Cc1oc(C2CCN(C(=O)Nc3ccc4c(c3)CCC4)CC2)nc1C(=O)N1CCCCC1 | 6 | -7
COc1ccc(NC(=O)c2c(NC(=O)CNCCO)sc3c2CCC3)cc1 | 62* | -1
CCc1cccc(CC)c1NS(=O)(=O)c1ccc(Br)cc1 | -28 | 3
Cc1ccnc(N2CCC(C(=O)N3CCN(c4ccc(F)cc4)CC3)CC2)n1 | -2 | 2
Cc1ccc(NC(=O)Cn2[nH]c3c(cnc4ccc(F)cc43)c2=O)cc1C | -5 | 7
COc1ccc(NC(=O)C2CC(=O)NC(=Nc3ccc(C)c(C)c3)S2)cc1 (stereo not drawn) | 2 | -6
CCC(=O)N1CCc2cc(S(=O)(=O)CCC(=O)Nc3ccc(Br)cc3C)ccc21 | -2 | 6
COc1ccc(/C=c2\sc3nc(-c4cccc(Cl)c4)nn3c2=O)cc1OC | -2 | 6
C=CCNC(=O)C1CCCN(S(=O)(=O)N(CC)CC)C1 (stereo not drawn) | 14 | -9
COc1ccc(CN=Cc2[nH]c3ccc(Br)c(Cl)c3c2O)cc1 | 69* | 5
NC(=O)c1c(-c2ccsc2)noc1N | -8 | .
COc1ccc(-c2cc3n(n2)CCCN(Cc2ccoc2)C3)cc1 | 13 | -3
COc1ccc(-c2csc(Nc3ccc(C)c(C)c3)n2)cc1F | 52* | -5
Cc1ccc(NC(=O)CN(C)S(=O)(=O)c2ccc3[nH]c4c(c3c2)CCCC4)cc1 | 48 | 0
COc1cccc(CNC(=O)N2CC3CCCN3c3ccccc32)c1 (stereo not drawn) | 66* | 0
CCOC1=NN(c2ccc([N+](=O)[O-])cc2)C(=O)/C1=C/c1ccccc1OC | 23 | -2
COc1ccc(C(CCN2CCOCC2)c2c(OC)cc(OC)c3c(-c4ccccc4)cc(=O)oc23)cc1 (stereo not drawn) | 66* | -8
CC(CCc1ccccc1)Nc1nc(Cl)nc(NCCN2CCOCC2)n1 (stereo not drawn) | 62* | 2
Cc1cc(C)c2c(n1)sc1c(N3CCC(C(=O)NCc4ccc(F)cc4)CC3)ncnc12 | -1 | -1
Cn1cnc2ccc(-c3noc(Cc4cccs4)n3)cc21 | 9 | 0
FC(F)(F)c1ccc2c(c1)Nc1ccccc1S2 | . | 12
SMILES | mHTT CaM bind | Pf apPOL inh
CC(C)CCN1CCCC(c2nc(-c3cnccn3)n[nH]2)C1 (stereo not drawn) | 34 | 4
CS(=O)(=O)N(CC(N)=O)c1cccc(Cl)c1 | 1 | 1
c1cc(CNc2ccc3c(c2)CCC3)ccn1 | 35 | -3
O=C1OC2(CCCC2)OC(=O)C1=Cc1c[nH]c2ccccc12 | 7 | -16
O=C(Cn1[nH]c2c(cnc3ccc(Cl)cc32)c1=O)Nc1cccc(F)c1 | 90* | -4
CC1=C(C#N)C(=O)N(CC(C)O)C(=O)/C1=C\c1ccc(-c2cccc(Cl)c2C)o1 (stereo not drawn) | 75* | -8
Cn1cnc2ccc(-c3noc(CCc4c[nH]c5ccccc45)n3)cc21 | 76* | -3
Cc1c(NC(=O)c2ncn[nH]2)cccc1-c1nc2ccccc2s1 | 51* | -8
CC1(C(=O)O)NC(c2ccccc2O)C2C(=O)N(Cc3ccccc3)C(=O)C21 (stereo not drawn) | 0 | -2
Cc1ccc(C2C3=C(CC(c4ccccc4)CC3=O)Nc3nc(C(F)(F)F)nn32)cc1 (stereo not drawn) | -2 | -2
COc1ccc(N2CCN(C(=O)CC(C)C)C(C)C2=O)cc1OC (stereo not drawn) | -8 | -6
COc1ccc(NC(=O)Nc2nnc(CC(=O)Nc3ccc(C)cc3)s2)cc1 | 1 | -2
CC(C)(C)Sc1c(Br)cccc1Br | -5 | .
CC1(C)CC(C)(c2ccc(Cl)cc2)c2ccccc2N1 (stereo not drawn) | 85* | -10
CCC(NS(=O)(=O)c1cccc2nsnc12)C12CC3CC(CC(C3)C1)C2 (stereo not drawn) | 32 | -6
O=C(Nc1nc(-c2ccccn2)cs1)c1ccc(S(=O)(=O)N2CCCCC2)cc1 | 100* | 2
COc1ccc(N2CCN(CC(O)COc3ccc(Cl)c(C)c3)CC2)cc1 (stereo not drawn) | 83* | -1
Cc1cc(C)n(NC(=O)CCn2ncc(Br)c2C)c(=O)c1 | 7 | .
C=CCNC(=O)c1c(O)c2cccc3c2n(c1=O)CC3 | 7 | -7
CCc1nc(C2CCCN(C(=O)CCc3c[nH]c4ccccc34)C2)n[nH]1 (stereo not drawn) | 4 | 7
